Measurements taken from PMC6919601, “Identification of Plasmodium dipeptidyl aminopeptidase allosteric inhibitors by high throughput screening” (PLoS ONE, 2019).
Out of some 110,000 compounds screened, about 230 (0.21%) showed an effect of 50% or more. Shown is part of a subset that was picked to be rich in strong results.

What follows are molecules tested against DPAP1 (Plasmodium falciparum, UniProt Q8IIJ9) (assay: primary screen, percent inhibition; read by cleavage of a fluorogenic dipeptide substrate; higher = more effect of the substance).
Sequence of DPAP1 (Q8IIJ9 whole entry, looked up): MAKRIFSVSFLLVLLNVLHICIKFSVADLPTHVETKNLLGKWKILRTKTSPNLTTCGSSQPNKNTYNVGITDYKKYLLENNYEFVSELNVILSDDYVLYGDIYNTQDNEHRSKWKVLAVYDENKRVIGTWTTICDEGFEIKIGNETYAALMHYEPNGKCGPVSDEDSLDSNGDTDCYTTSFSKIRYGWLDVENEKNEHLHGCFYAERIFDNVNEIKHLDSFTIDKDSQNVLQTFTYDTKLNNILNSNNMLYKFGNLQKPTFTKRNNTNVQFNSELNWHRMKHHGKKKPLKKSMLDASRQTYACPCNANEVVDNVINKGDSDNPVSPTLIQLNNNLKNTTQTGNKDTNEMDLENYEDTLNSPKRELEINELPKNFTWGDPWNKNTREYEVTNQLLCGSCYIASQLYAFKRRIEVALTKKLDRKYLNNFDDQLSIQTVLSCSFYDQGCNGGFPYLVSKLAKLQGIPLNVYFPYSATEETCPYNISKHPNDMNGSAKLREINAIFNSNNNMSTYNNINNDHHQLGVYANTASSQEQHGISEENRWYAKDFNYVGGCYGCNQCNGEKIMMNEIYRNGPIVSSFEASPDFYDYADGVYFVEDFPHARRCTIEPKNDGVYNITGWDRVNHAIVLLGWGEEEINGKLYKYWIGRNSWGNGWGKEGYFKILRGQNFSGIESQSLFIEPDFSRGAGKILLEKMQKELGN
Set-up: species or system P. falciparum D10 trophozoite lysates; single well
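Further: 30 min substrate incubation versus DMSO and 10 µM JCP410 controls.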

SMILES	% Inhibition @ 10 uM [%]
Cn1nc(C(=O)NCc2ccc3c(c2)OCO3)c2c1-c1ccccc1S(=O)(=O)C2	-3.8
Cn1c(S)nc2c(=O)oc3ccccc3c21	56.8
CC(NC(=O)c1ccc(Br)cc1)C1COc2ccccc2O1 (stereo not shown)	3.24
N#Cc1c(C(F)(F)F)cc(-c2ccccc2)nc1SCc1nc(N)nc(N2CCOCC2)n1	5.18
C=CCOc1ccc(C2c3c(oc4ccccc4c3=O)C(=O)N2c2nc(C)c(C(=O)OC)s2)cc1 (stereo not shown)	3.12
OCC(O)Cn1c2ccccc2c2ccccc21 (stereo not shown)	1.44
c1ccc(C(CCNC2CN3CCC2CC3)c2ccccc2)cc1 (stereo not shown)	-0.0908
COc1ccc(-n2c(=S)[nH]c3sc4c(c3c2=O)CCCCC4)cc1	12.4
Cc1cc(C)c(C#N)c(S)n1	89.9
CCCCCn1c(Br)nc2c1c(=O)[nH]c(=O)n2C	4.41
CCCN1CCN(C(=O)Cn2cccc2C(=O)c2ccccc2)CC1	1.15
Cn1c(=O)c2c(nc(CN3CCc4ccccc4C3)n2CCc2ccccc2)n(C)c1=O	2
N#CC1=C2SCN(Cc3ccccc3)CN2C(=O)CC1c1cccs1 (stereo not shown)	40.5
Cc1cc2nc(O)c(O)nc2cc1S(=O)(=O)N1CCN(CCOc2ccc(Cl)cc2)CC1	52.3
O=C(NCC1CCCO1)C1CCCN(S(=O)(=O)N2CCC3(CC2)OCCO3)C1 (stereo not shown)	-1.67
OC(Cn1ccnc1)(c1ccc(F)cc1)c1ccccn1 (stereo not shown)	2.62
COc1ccc2c(COc3ccc4c(=O)c(-c5ccccc5)coc4c3)cc(=O)oc2c1	-2.91
CCOC(=O)CSc1nc(N)c(C#N)c(CC)c1C#N	20.6
O=C(Nc1nccs1)c1ccc(COc2ccccc2Cl)o1	-5.98
COCCCNC(=O)c1noc2c1COc1ccccc1-2	84.2
CC1=C(C(=O)Nc2ccc(Br)cc2)C(c2ccc(Cl)cc2)NC(=O)N1 (stereo not shown)	1.35
Cc1cc(C)c2oc(C(=O)Nc3nnc(C(C)C)s3)cc(=O)c2c1	53.6

SMILES	% Inhibition @ 10 uM [%]
C[C@H](NC(=O)CCc1ccccc1)c1ccccc1	4.22
N#CC1=C(N)SC(N)=C(C#N)C1c1ccc(Cl)c(Cl)c1	40.5
CCCCNC(=O)c1cnn2c(C(F)F)cc(-c3ccccc3)nc12	4.08
O=C1c2cccnc2C(=O)N1c1ccccc1-c1ccccc1	-2.29
COc1ccc2c(c1)CCC1C2=NN(/C(C)=C/C(C)=O)C1c1ccc([N+](=O)[O-])cc1 (stereo not shown)	4.54
CN1CCc2c(c(S)sc(=N)c2C#N)C1	5.59
CCn1ccnc1C(O)(c1ccccc1)c1ccc(C)cc1 (stereo not shown)	4.67
O=C1/C(=C/c2ccc3nccnc3c2)CCC1C1CCCC1 (stereo not shown)	66.2
O=C(Nc1ccc([N+](=O)[O-])cc1)c1ccc(-c2ccccc2)cc1	2.62
COc1ccc(CNC(=O)Cn2ncn3cccc3c2=O)cc1	-5.15
Cc1cc2c(c(S)n1)C(=O)O/C2=C\c1c[nH]nc1-c1ccc(F)cc1	26
CCN(CC)C(=O)/C=C/c1ccc(Cl)cc1	3
COc1ccc(Br)cc1C1CC(=O)N2CN(Cc3ccccc3)CSC2=C1C#N (stereo not shown)	60.8
N#Cc1c(-c2ccc3c(c2)OCO3)cc(-c2ccccc2)nc1S	11.7
Cc1cc(C)nc(SC(=O)c2ccc(Cl)cc2Cl)n1	-5.13
CC(=O)Nc1ccc(Oc2cccc(Oc3ccc(NC(C)=O)cc3)c2)cc1	-6.02
Cc1ccc2c(c1)-c1onc(C(=O)NCc3ccccc3Cl)c1CO2	0.589
Cc1ccc(C2C(C#N)=C(N)SC(N)=C2C#N)s1	55.8
N#Cc1cnn(-c2cc(Oc3ccccc3)nc(-c3ccccc3)n2)c1N	-0.941
COc1ccc(Br)cc1C1CC(=O)N2CN(C)CSC2=C1C#N (stereo not shown)	58.8
CCc1c(C#N)c(N)nc(SCc2ccccc2)c1C#N	42.7
Cc1ccc2c(c1Br)C1(C(=O)N2)C(C#N)=C(N)Oc2cc(N)ccc21 (stereo not shown)	5.35

SMILES	% Inhibition @ 10 uM [%]
CCOC(=O)c1sc(N2C(=O)c3oc4ccccc4c(=O)c3C2c2ccc(O)c(OC)c2)nc1C (stereo not shown)	2.16
CC(Sc1nc(-c2cccnc2)ccc1C#N)C(=O)O (stereo not shown)	-3.63
Cc1ccc2c(c1)-c1onc(C(=O)NCCN(C)C)c1CO2	-4.37
Cc1cc2ccccc2n1-c1ccc(C(=O)N2CCCCCC2)s1	3.12
CCS(=O)(=O)c1nc(S(=O)(=O)c2ccc(C)cc2)c(NCCc2ccccc2)s1	-5.89
CCCCCCc1cc2cc(-c3csc(N)n3)c(=O)oc2cc1O	1.12
COc1ccc(NC(=O)C2=C(C)NC(=O)NC2c2ccc(OC)cc2)cc1 (stereo not shown)	9.5
CCC(=O)Nc1ccc(Oc2ccc(NC(=O)CC)c(NC(=O)CC)c2)cc1	8.21
COc1ccc(N(C(C)C(=O)Nc2ccc(C(C)C)cc2)S(C)(=O)=O)cc1 (stereo not shown)	-1.57
N#Cc1c2c(c(S)sc1=N)CCCC2	59.6
COc1ccc(C(=O)N2CCN(C(=O)c3ccc(OC)cc3)CC2)cc1	-1.61
Cc1ccc(C)c(-c2csc(NC(=O)CSc3ccccc3)c2C(N)=O)c1	1.02
COc1ccc(C2=NN3C(C2)c2cc(Cl)ccc2OC3(C)C)cc1 (stereo not shown)	50.9
Cc1cccc(C)c1-n1c(C)cc(/C=C2\C(=N)N3N=C(S(C)(=O)=O)SC3=NC2=O)c1C	5.1
N#Cc1c(S)nc2c(c1-c1ccncc1)CCCC2	30.8
COc1cc(CN2CCN(c3cccc(C)c3C)CC2)cc(OC)c1	55.4
CCc1ccc(C2C3=C(O)CCCC3=NC(C)=C2C(=O)Nc2ccc(F)cc2)cc1 (stereo not shown)	4.11
CC(c1ccccc1)N1CSC2=C(C#N)C(c3cccs3)CC(=O)N2C1 (stereo not shown)	68
CCOc1cc(CN2CCSCC2)ccc1O	96.4
O=C(NCc1ccc2c(c1)OCO2)c1noc2c1COc1ccccc1-2	73.5
Cn1c2ccccc2c2nc3cc4ccccc4cc3nc21	-2.54
CC(C)n1c(NC2CCCCC2)nc2c1c(=O)[nH]c(=O)n2C	-1.11

SMILES	% Inhibition @ 10 uM [%]
CSC1=C(C#N)C(C)C2=C(O)CC(C)(C)CC2=N1 (stereo not shown)	2.76
c1ccc2nc3c(nc2c1)[nH]c1ccccc13	-1.8
Sc1nnc2c(n1)[nH]c1ccccc12	38
CCN1CCc2c(sc3nc(S)nc(N)c23)C1	42.8
CCc1[nH]c2ccccc2c1C(C)c1cccnc1 (stereo not shown)	-4.49
CN(CC(=O)NC1CCCCCC1)S(=O)(=O)c1ccc(F)cc1	3.17
CC1=C(C#N)C(c2ccccc2)C2=C(O)CC(C)(C)CC2=N1 (stereo not shown)	2.41
COCC(=O)Nc1nc2nccc(C)n2n1	-1.31
O=C(CC1SC(=O)N(Cc2cccc3ccccc23)C1=O)Nc1nccs1 (stereo not shown)	-2.82
NC(=O)c1c(NC(=O)C23CC4CC(CC(C4)C2)C3)sc2c1CCCCC2	52.3
O=C(c1cnn2c(C(F)F)cc(-c3ccccc3)nc12)N1CCN(c2ccccn2)CC1	5.65
Cc1ccc(C)c(-n2c(CNC(=O)c3cccc(F)c3)nnc2SCC(=O)Nc2nccs2)c1	73.7
OC(COc1cccc2ccccc12)CN1CCN(CC(O)COc2cccc3ccccc23)CC1 (stereo not shown)	51.4
c1ccc(CN2CCn3c4c(c5ccccc53)CCCC42)cc1 (stereo not shown)	-1.25
CC(=O)c1cccc(NC(=O)c2ccc(N(C)S(=O)(=O)c3ccc(C)cc3)cc2)c1	5.24
CN1CCN(C(=O)c2ccc(-c3ccccc3)cc2)CC1	2.6
O=C(O)c1cc2n(n1)C(C(F)(F)F)CC(c1ccccc1)N2 (stereo not shown)	-1.32
Cc1nn(C)c2c1c(-c1ccccc1)cc(=O)n2Cc1cccc(F)c1	2.65
COc1cc(OC)cc(C(=O)Nc2ccc3c(c2)oc2ccccc23)c1	-4.91
CCSc1nc(N)c(C#N)c(CC)c1C#N	23.3
CC(=O)C1=C(C)OC(N)=C(C#N)C1c1cc2c(cc1[N+](=O)[O-])OCO2 (stereo not shown)	-1.29
Cc1cc(C)c2c(n1)sc1c(=O)oc(C)nc12	-0.13

SMILES	% Inhibition @ 10 uM [%]
COc1cccc(C2CC(=O)N3CN(Cc4ccco4)CSC3=C2C#N)c1OC (stereo not shown)	18.7
Cc1onc(-c2ccccc2Cl)c1C(=O)NCc1ccc2c(c1)OCO2	-6.92
CCS(=O)CCSc1nc(-c2cccs2)cc(-c2ccccc2)c1C#N (stereo not shown)	7.76
COC(=O)c1cc(OC)c(S(=O)(=O)NCc2ccccc2)cc1OC	-2.28
CC1CCCCN1CCNc1ncnc2onc(-c3ccc(Cl)cc3)c12 (stereo not shown)	-3.95
O=c1c2c3c(sc2[nH]c(=S)n1-c1ccc(Cl)cc1)CCC3	62.5
OC1(c2ccc(Br)cc2)CCN(Cc2cccc(Cl)c2)CC1	-3.6
Cc1oc(-c2ccc3c(c2)OCCO3)cc1C(=O)NCC(=O)O	-1.69
O=c1c2c3c(sc2[nH]c(=S)n1Cc1ccccc1)CCC3	21
Cc1sc(NC(=O)COc2ccc(F)cc2F)c(C#N)c1C	93.9
CCCNc1nc(-c2ccc(C)cc2)cs1	3.33
CC(C)(C)C1CCC(OC(=O)CCC(=O)Nc2ccccc2)CC1 (stereo not shown)	3.16
CCCCNC(=O)c1cc(-c2ccc(F)cc2)on1	4.5
N#CC1=C(N)SC(N)=C(C#N)C1c1cccc(Cl)c1	19.5
COc1ccc(CNC(=O)c2noc3c2COc2ccc(C)cc2-3)cc1	-3.17
COc1ccc(/C=C/C(=O)N2c3ccccc3C(C)(c3ccccc3)CC2(C)C)cc1 (stereo not shown)	56.6
N#CC1=C2SCC(O)(c3ccccc3)N2C(=O)CC1c1cccs1 (stereo not shown)	-4.74
CC(C)Cc1c(C#N)c(S)nc2c1CCCC2	90.5
